We go through five molecules from PubChem BioAssay.

The test system of test [1] is Wnt5a (protein binding on small-molecule microarray). As to the kind of experiment: Wnt5a binders on small-molecule microarray, primary screen, biophysical, 635/667 nm fluorescence (AID 1142).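 Further: fluorescence read at 667 nm with signal to noise per printed feature.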 To be noted: 635 nm fluorescence, higher = more signal.
Test [2] is described as follows: cell viability in Huh7 cells, primary screen, cytotoxicity control for HCV replication inhibitor project, CellTiter-Glo luminescence, basal, 48 h (AID 1143).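 Further: Huh7 hepatoma cells carrying a hepatitis C replication reporter with no stimulus; test concentration not given here.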 To be noted: Huh7 HCV replicon, higher = more signal, called active from +8 up or from −8 down. (ATP-based viability assays read luminescence as a measure of living cells.)
A short description of test [3]: P. aeruginosa biofilm formation inhibitors, primary screen, PAO1 strain, BacTiter-Glo luminescence, LB-PBS (AID 1144). To be noted: 12 h, higher = more signal.
Test [4] in a line: CREB reporter modulators without forskolin, primary screen, cell-based, PC12, CRE-LacZ reporter, unstimulated (AID 1145). The conditions noted are these: no forskolin, luminescence, 4.5 h, higher = more signal, called active from +8 up or from −8 down.
The nature of test [5]: CREB reporter modulators under forskolin, primary screen, cell-based, PC12, CRE-LacZ reporter, forskolin-stimulated (AID 1146).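 Further: PC12 cells with 6xCRE LacZ reporter stimulated by forskolin 10 µM; beta-galactosidase reporter signal reflecting CREB driven transcription.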 To be noted: luminescence, 4.5 h, higher = more signal, called active from +8 up or from −8 down.
The target of test [6] is Streptavidin (Streptomyces avidinii) (UniProt P22629). Nature of the test: streptavidin binders on small-molecule microarray, primary screen, artefact control for SMM compound annotation, biophysical, 635/667 nm fluorescence (AID 1147).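 Further: signal reflects streptavidin binding to arrayed compounds as a control protein.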 To be noted: streptavidin binding, higher = more signal.
Test [7] is described as follows: small-molecule binders of probe aInhba, primary screen, biochemical, small-molecule microarray, 635/667 nm fluorescence (AID 1148).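 Further: score merges 667nm spot fluorescence with signal-to-noise for antibody binding to printed compounds.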 The conditions noted are these: higher = more signal.
The target in test [8] is Torsin-1A (Homo sapiens) (UniProt O14656). As to the kind of experiment: torsin A binders from cell lysate, primary screen, small-molecule microarray, wild-type, 635/667 nm (AID 1149). The conditions noted are these: COS7 hTOR1A-WT lysate, 635 nm fluorescence, higher = more signal.
Test [9] shares this target. Nature of the test: small-molecule binders of mutant TOR1A in lysate, primary screen, cell lysate, small-molecule microarray, COS7 lysate, 635/667 nm fluorescence (AID 1150).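 Further: score pools 667 nm emission and signal to noise measuring lysate protein binding.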 To be noted: COS7 hTOR1A mutant lysate, 635 nm fluorescence, higher = more signal.
Test [10] has as its system Sonic hedgehog protein (Shh). Nature of the test: small-molecule binders of Shh protein, primary screen, biochemical, small-molecule microarray, 635/667 nm fluorescence (AID 1151).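 Further: Shh protein binding to compounds spotted on small-molecule microarray slides; score combines spot fluorescence intensity with signal-to-noise across triplicate slides.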 To be noted: small-molecule microarray binding, 635 nm fluorescence; higher = more signal.
A short description of test [11]: E. coli DRC41 culture turbidity changes, primary screen, E. coli filamentation inducer project, strain DRC41, OD650, 48 h (AID 1152).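 Further: E. coli MC1000 strain DRC41 lacking acrAB efflux pump and sulA.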 To be noted: E. coli DRC41 (acrAB sulA), higher = more signal, called active from +8 up or from −8 down.
Test [12] in a line: small-molecule binders of probe aLefty1, primary screen, biochemical, small-molecule microarray, 635/667 nm fluorescence (AID 1153).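 Further: score merges spot fluorescence with signal-to-noise ratio from the scanned slide images.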 To be noted: higher = more signal.
Test [13] in a line: PSAC antagonists in infected red cells, primary screen, cell-based, P. falciparum Indochina, OD700, 1 h (AID 1154). The conditions noted are these: P. falciparum Indochina infected RBC osmotic lysis, higher = more signal, called active from +8 up or from −8 down.
The nature of test [14]: PSAC antagonists in infected red cells, primary screen, cell-based, P. falciparum Indochina, OD700, 2 h (AID 1155).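 Further: lysis reports solute entry through the parasite surface anion channel PSAC; channel blockers reduce lysis of infected cells.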 The conditions noted are these: P. falciparum Indochina infected erythrocytes, osmotic lysis OD700; higher = more signal, called active from +8 up or from −8 down.
Test [15] is described as follows: osmotic lysis modulators in infected erythrocytes, primary screen, PSAC antagonist project, cell-based, P. falciparum Indochina, OD700, 3 h (AID 1156). To be noted: higher = more signal, called active from +8 up or from −8 down.
Test [16] in a line: PSAC antagonists in infected red cells, primary screen, cell-based, P. falciparum Indochina, OD700, 18 h (AID 1157). The conditions noted are these: P. falciparum Indochina infected erythrocytes, osmotic lysis OD700, 18 h; higher = more signal, called active from +8 up or from −8 down.
The nature of test [17]: modulators of S6 phosphorylation in cells, primary screen, cell-based, A549, cytoblot, luminescence, serum-stimulated (AID 1158).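 Further: serum-stimulated A549 lung adenocarcinoma cells; signal is phosphorylated S6 detected by cytoblot immunostaining with HRP secondary.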 To be noted: A549 phospho-S6 cytoblot, 5 h, higher = more signal.
Test [18] has as its target NADPH oxidase 2 (Homo sapiens) (UniProt P04839). Nature of the test: NOX2-dependent H2O2 signal modulators, primary screen, NOX inhibitor project, cell-based, HEK293-NOX2, PMA-stimulated, Amplex Red fluorescence (AID 1159). Further: test concentration not given here. To be noted: 45 min, higher = more signal, called active from +8 up or from −8 down.
Test [19] has as its target NADPH oxidase 4 (Homo sapiens) (UniProt Q9NPH5). Nature of the test: NOX4-dependent H2O2 signal modulators, primary screen, NOX inhibitor project, cell-based, HEK293-NOX4, tetracycline-induced, Amplex Red fluorescence (AID 1160). The conditions noted are these: 45 min, higher = more signal, called active from +8 up or from −8 down.
The target of test [20] is NADPH oxidase 5 (Homo sapiens) (UniProt Q96PH1). As to the kind of experiment: NOX5-dependent H2O2 signal modulators, primary screen, NOX inhibitor project, cell-based, HEK293-NOX5, Amplex Red fluorescence (AID 1161). To be noted: HEK293-NOX5, ionomycin, 45 min, higher = more signal.

The source made the active and inactive calls. Unless noted, how the calls were made is not given here.

Chain of NADPH oxidase 2 (Homo sapiens) (P04839 whole entry, looked up): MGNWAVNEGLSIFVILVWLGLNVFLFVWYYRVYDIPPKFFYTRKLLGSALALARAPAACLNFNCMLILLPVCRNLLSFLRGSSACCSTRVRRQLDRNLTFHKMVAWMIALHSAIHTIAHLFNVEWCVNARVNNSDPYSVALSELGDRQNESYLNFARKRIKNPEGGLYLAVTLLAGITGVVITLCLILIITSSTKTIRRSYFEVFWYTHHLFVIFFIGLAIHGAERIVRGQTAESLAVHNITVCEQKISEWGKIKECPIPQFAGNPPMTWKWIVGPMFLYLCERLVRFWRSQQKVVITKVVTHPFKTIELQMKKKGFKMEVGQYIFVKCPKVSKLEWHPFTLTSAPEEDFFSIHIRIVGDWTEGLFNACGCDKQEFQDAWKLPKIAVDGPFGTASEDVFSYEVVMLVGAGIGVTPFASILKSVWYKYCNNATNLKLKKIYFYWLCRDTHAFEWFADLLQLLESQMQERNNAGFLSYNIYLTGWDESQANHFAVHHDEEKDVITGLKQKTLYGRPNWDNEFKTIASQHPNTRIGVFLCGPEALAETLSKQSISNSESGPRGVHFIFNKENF
Chain of Torsin-1A (Homo sapiens) (O14656 whole entry, looked up): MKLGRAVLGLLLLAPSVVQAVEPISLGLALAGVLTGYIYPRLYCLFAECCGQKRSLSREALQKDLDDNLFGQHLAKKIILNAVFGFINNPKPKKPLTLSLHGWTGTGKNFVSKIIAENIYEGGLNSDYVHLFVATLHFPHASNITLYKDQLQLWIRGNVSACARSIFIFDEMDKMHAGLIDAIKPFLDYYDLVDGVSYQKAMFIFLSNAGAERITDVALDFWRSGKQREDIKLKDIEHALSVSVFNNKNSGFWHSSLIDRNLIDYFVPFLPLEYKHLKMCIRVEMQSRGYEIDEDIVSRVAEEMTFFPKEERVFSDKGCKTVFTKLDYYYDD
Chain of Streptavidin (Streptomyces avidinii) (P22629 whole entry, looked up): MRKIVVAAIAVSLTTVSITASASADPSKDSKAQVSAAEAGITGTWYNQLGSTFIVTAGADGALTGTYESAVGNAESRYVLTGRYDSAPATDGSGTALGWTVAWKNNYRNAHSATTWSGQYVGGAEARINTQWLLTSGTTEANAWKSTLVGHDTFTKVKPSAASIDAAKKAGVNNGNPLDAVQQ
Chain of NADPH oxidase 4 (Homo sapiens) (Q9NPH5 whole entry, looked up): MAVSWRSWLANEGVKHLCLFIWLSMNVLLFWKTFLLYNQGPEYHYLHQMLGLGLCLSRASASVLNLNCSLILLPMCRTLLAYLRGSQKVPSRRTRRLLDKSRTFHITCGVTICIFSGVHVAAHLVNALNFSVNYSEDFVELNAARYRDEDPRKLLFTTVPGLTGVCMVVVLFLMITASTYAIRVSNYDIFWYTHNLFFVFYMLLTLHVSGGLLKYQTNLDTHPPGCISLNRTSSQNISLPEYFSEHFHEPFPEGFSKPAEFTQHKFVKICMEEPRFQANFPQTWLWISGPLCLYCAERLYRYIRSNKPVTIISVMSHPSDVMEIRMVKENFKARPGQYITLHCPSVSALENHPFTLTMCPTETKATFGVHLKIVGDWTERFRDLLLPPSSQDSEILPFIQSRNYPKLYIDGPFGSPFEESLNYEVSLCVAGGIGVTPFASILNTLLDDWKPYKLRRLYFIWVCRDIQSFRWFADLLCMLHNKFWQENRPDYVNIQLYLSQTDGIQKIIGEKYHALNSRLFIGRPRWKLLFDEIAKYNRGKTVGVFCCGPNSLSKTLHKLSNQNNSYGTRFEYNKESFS
Chain of NADPH oxidase 5 (Homo sapiens) (Q96PH1 whole entry, looked up): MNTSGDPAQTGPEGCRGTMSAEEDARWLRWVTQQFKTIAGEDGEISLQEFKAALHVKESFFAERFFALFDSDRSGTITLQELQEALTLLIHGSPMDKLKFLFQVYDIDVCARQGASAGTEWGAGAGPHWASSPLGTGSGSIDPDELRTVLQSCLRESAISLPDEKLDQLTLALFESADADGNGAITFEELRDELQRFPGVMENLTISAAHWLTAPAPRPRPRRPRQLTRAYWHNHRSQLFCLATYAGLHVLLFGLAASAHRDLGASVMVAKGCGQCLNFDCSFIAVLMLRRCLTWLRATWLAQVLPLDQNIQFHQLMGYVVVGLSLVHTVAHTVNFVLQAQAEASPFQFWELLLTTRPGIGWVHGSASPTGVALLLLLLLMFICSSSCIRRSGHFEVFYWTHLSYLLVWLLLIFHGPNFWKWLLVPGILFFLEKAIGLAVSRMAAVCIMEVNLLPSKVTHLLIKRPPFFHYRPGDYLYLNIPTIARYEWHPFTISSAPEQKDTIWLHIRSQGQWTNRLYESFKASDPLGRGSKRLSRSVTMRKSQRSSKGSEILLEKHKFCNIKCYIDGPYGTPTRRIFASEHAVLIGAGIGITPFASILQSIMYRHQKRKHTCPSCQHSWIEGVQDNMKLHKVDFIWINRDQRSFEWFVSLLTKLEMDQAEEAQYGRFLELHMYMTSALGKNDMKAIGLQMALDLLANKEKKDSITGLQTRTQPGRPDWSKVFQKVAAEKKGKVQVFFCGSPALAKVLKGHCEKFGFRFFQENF

On to `COc1cccc(C)c1NC(=O)O[C@H]1[C@H](OC(=O)Nc2ccccc2-c2ccccc2)[C@H](OC(=O)Nc2ccccc2-c2ccccc2)[C@@H](OC)O[C@@H]1CO`, for which the composite z-score was 0.63 in test [1]; 1.26 in test [6]; 0.0128 in [7]; 0.561 in the test with Torsin-1A (Homo sapiens) [8]; 0.455 in the test with Torsin-1A (Homo sapiens) [9]; 1.39 in test [10]. The composite z-score in [12] was -0.017. Further, the z-score in test [2] is -3.45 (inactive); in [3], 1.14 (inactive); in test [4], -0.207 (inactive); in test [5] it was -0.433 (inactive); in test [11], -0.0771 (inactive); in test [13], 1.57 (inactive). Further, the z-score in test [14] is 0.557 (inactive); in test [15] it was -0.299 (inactive); in [16], 0.742 (inactive); in test [17] it was -0.319; in [18] it was 0.224 (inactive); in test [19] it was -0.572 (inactive). This molecule also displayed a z-score in [20] of -0.507.
As to `CC1CC/C=C\[C@H]2OC34C=CCN(c5ccc6ccccc6c5)C(=O)[C@H]3N(CCCO)C(=O)[C@@H]4C2C(=O)O1` (stereo not given in full), the composite z-score in test [1] is -1.1; in test [6], -1.1; in test [7] it was -0.293; in the test with Torsin-1A (Homo sapiens) [8] it was -2.88; in the test with Torsin-1A (Homo sapiens) [9], -1.47; in test [10] it was -0.749. In addition, the composite z-score in [12] was -0.138. Also, the z-score in test [2] was 0.0518 (inactive); in test [3] it was 1.57 (inactive); in test [4], 0.191 (inactive); in test [5], 0.234 (inactive); in test [11] it was -0.866 (inactive); in [13] it was 1.33 (inactive). In addition, the z-score in test [14] was 0.398 (inactive); in test [15] it was -0.0069 (inactive); in [16] it was 0.357 (inactive); in test [17], -0.0819; in test [18] it was 1.84 (inactive); in test [19], -1.18 (inactive). In test [20], the z-score worked out at 2.84.
As to `CC(C)NC(=O)[C@@]1(c2ccc([N+](=O)[O-])cc2)CC(=O)N(C2CCCCC2)[C@@H]1c1ccc(CO)cc1`, the composite z-score is 0.34 in [1]; 0.119 in [6]; -0.12 in [7]; 0.574 in the test with Torsin-1A (Homo sapiens) [8]; 0.5 in the test with Torsin-1A (Homo sapiens) [9]; 1.68 in test [10]. The composite z-score in test [12] was -0.154. For the same molecule, the z-score in test [2] is -2.26 (inactive); in test [3], -0.177 (inactive); in [4], 1.09 (inactive); in [5], -0.0351 (inactive); in test [11], 1.1 (inactive); in [13] it was 0.66 (inactive). Moreover, the z-score in test [14] was 0.168 (inactive); in [15] it was 0.18 (inactive); in test [16] it was -0.0376 (inactive); in [17], -0.391; in test [18], 0.0357 (inactive); in test [19], 0.164 (inactive). The molecule also returned a z-score in test [20] of -0.229.
For the molecule `COC(=O)C1=CC(CCCO)=CC(c2cccs2)N(Cc2cccc(OC(F)(F)F)c2)C=C1C(=O)OC` (stereo not given), the composite z-score in test [1] is 0.237; in test [6], 1.93; in test [7] it was -0.0619; with Torsin-1A (Homo sapiens) [8] it was 1; with Torsin-1A (Homo sapiens) [9], 1.56; in test [10], -0.403. In [12], this molecule came in with a composite z-score of -0.126. In addition, the z-score was -3.26 (inactive) in [2]; 0.759 (inactive) in test [3]; -0.815 (inactive) in test [4]; 0.0187 (inactive) in [5]; -0.504 (inactive) in [11]; 4.92 (inactive) in test [13]. The z-score in [14] was 1.34 (inactive); in [15], 0.87 (inactive); in test [16], 0.842 (inactive); in test [17], -0.344; in [18] it was -0.244 (inactive); in test [19], -0.436 (inactive). The molecule also registered a z-score in [20] of -0.0441.
Turning to `C=CCC(OC(C)=O)[C@@H]1[C@@H](N(Cc2ccc(-c3ccccc3)cc2)C(=O)c2ccc(-c3ccccc3)cc2)c2cc(OCCCO)ccc2N1C(=O)c1ccc2ccccc2c1` (stereo not given in full), the composite z-score in [1] is 0.028; in [6] it was 0.485; in test [7], -0.101; with Torsin-1A (Homo sapiens) [8], 0.0449; with Torsin-1A (Homo sapiens) [9], -0.0178; in [10], 0.255. Further, the composite z-score in test [12] amounted to 0.445. Also, the z-score is 0.39 (inactive) in [2]; -0.0995 (inactive) in test [3]; -0.23 (inactive) in [4]; 0.318 (inactive) in test [5]; -0.75 (inactive) in [11]; 0.225 (inactive) in test [13]. Besides, the z-score in test [14] was -0.135 (inactive); in test [15], -0.503 (inactive); in test [16] it was -0.0602 (inactive); in test [17] it was 0.6; in test [18], 0.707 (inactive); in test [19], 0.987 (inactive). In [20], the z-score stood at 0.99.
